# Shown are actives, neighbours in structure and some others; about 9% of the full set was active somewhere.
# HPGD inh: qHTS Assay for Inhibitors of HPGD (15-Hydroxyprostaglandin Dehydrogenase); purified HPGD, NADH fluorescence kinetic, PGE2 substrate; Potency, µM, for inactives: at the top dose activity change, negative = inhibition, most hits filed as inhibitors; 4.3% of 150,000 active; AID 894, 2007; note: potency is the fitted concentration of half-maximal effect
# Target sequence (P15428 whole entry, looked up): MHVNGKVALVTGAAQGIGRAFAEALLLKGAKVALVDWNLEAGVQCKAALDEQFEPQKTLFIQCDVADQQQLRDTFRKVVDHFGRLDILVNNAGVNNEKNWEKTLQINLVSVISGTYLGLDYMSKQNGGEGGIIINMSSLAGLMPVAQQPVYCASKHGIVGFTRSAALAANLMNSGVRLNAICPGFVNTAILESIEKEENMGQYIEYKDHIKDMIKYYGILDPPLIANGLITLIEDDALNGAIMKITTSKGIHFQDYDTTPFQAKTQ
#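 NADH formation kinetics: reaction with 30 uM PGE2 and 1 mM NAD+ (final), 20 nM enzyme, Tris-HCl pH 8 with Tween 20, after 15 min compound preincubation at room temperature. Fluorescence change, last versus first of five reads.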
# ALDH1A1 block: qHTS Assay for Inhibitors of Aldehyde Dehydrogenase 1 (ALDH1A1); AID 1030, 2008; 7.3% of 220,000 active; Aldehyde dehydrogenase 1A1 (Homo sapiens), P00352; Potency, µM (titrated, usually from 75.3 µM), for inactives: at the highest dose activity, negative = inhibition, hits mostly inhibitors; Purified ALDH1A1, NADH fluorescence, propionaldehyde substrate;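 note: potency is the fitted concentration of half-maximal effect; plate controls were no enzyme wells and a reference inhibitor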
# IMPase inh: qHTS Assay for Identifying the Cell-Membrane Permeable IMPase Inhibitors; Inositol monophosphatase 1 (Rattus norvegicus), P97697; CHO-M1 cells, IP1 accumulation, HTRF TR-FRET ratio; inhibition (IP1 accumulation), % at 46.1 µM; 120,000 tested, under 10 active; AID 901, 2007; active = well fitted curve in the direction sought with a large enough effect in the signal ratio, not every such curve was filed as active; inconclusive = small, poorly fitted or top-dose-only effect, or a change in a side signal; inactive = no such curve, though single readings can be large or run the other way; the % refers to the signal ratio;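 note: cells stimulated with carbachol in lithium chloride buffer; plate controls were DMSO basal wells for no effect and reference inhibitor wells for full effect; higher means more IMPase inhibition seen as more IP1 and lower FRET ratio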
# Target sequence (P97697 whole entry, looked up): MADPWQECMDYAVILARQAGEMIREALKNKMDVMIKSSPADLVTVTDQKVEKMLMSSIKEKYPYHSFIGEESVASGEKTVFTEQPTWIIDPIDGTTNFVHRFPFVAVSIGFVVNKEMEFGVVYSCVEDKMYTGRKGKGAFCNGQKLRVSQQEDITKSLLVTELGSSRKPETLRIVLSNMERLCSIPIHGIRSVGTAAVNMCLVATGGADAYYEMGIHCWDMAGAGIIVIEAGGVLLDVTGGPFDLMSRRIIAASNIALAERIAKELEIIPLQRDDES
#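 The IP-One HTRF competitive assay in carbachol-stimulated CHO-M1 cells quantifies cellular IP1. Compounds spanned up to 46 uM final, and activity is expressed as AC50 from concentration-response fits of the ratio and donor data.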
# An asterisk follows results filed as active; ? = inconclusive; · = not tested or not shown; [ ] = dose if it differs, or a comment. Unless noted, calls come from the whole dose curve; as a rule, active = well fitted inhibition curve with a large enough effect (not every such curve was filed as active); inconclusive = small, poorly fitted or top-dose-only effect, or another doubt; inactive = no such curve, though single readings can be large or run the other way. Unless noted, % is set by controls: 0 for no effect and ±100 for the full control effect.
SMILES,HPGD inh,ALDH1A1 block,IMPase inh
CCOC(=O)c1c(-c2ccc(OC)cc2)csc1NC(=O)C1CCCO1 (stereo unspecified),·,8.91µM*,·
CCCc1[nH]nc2c1C(c1ccc(OC)cc1OC)C(C#N)=C(N)O2 (stereo unspecified),-5.8%,?,6.8
c1ccc(C2(CNc3ccccn3)CCCC2)cc1,-10.8%,-4.3%,1.7
COc1cccc(C(=O)N2CCSC2=S)c1,-8.4%,-10.4%,4.8
CCCCCCC=O,-3.3%,-9.0%,·
Cc1noc(/C=C/N(C)C)c1S(=O)(=O)N1CCCC(C(=O)NC(C)c2ccccc2)C1 (stereo unspecified),31.6µM*,7.51µM*,1.7
O=C(NCC1CCCO1)C1CCN(S(=O)(=O)c2ccccc2)CC1 (stereo unspecified),·,2.3%,·
Cn1c(=O)c2c(nc(N3CCOCC3)n2CC(=O)c2ccccc2)n(C)c1=O,-13.6%,-1.3%,-4.7
Cc1cccc(-c2nc(=S)c3c(n2Cc2ccco2)CCCC3)c1,-15.5%,?,-12.9
O=C(Cc1ccsc1)N1CCc2c([nH]c3ccccc23)C1c1ccccn1 (stereo unspecified),·,-15.3%,·
COc1cc(/C=C(/Sc2nnc(-c3ccc(F)cc3)o2)C(=O)O)ccc1OC(F)F,·,2.1%,·
CCOC(=O)/C(C(=O)Nc1ccc(Br)cc1)=C1/NC(C)(C)Cc2ccccc21,-14.6%,?,·
Cc1nc(C)c(-c2nnc(-c3ccc(C(C)(C)C)cc3)o2)cc1C(=O)NN,-14.7%,?,·
CCSC1=N/C(=C\c2cccc(F)c2)C(=O)S1,-5.9%,7.2%,·
Cc1ccccc1CS(=O)(=O)Cc1ccc(C(=O)NCCCN2CC(C)CC(C)C2)o1 (stereo unspecified),·,3.5%,·
O=C(/C(=C\c1ccccc1)c1nc2ccccc2[nH]1)c1ccc(Cl)cc1,-8.3%,11.6%,-11.0
CCCn1c(=O)c2c(c3ccccc31)OC(C)C(=O)N2 (stereo unspecified),-4.2%,6.2%,-5.9
COc1ccc(N2CCN(C(=O)Nc3ccccc3C)CC2)cc1,·,-4.4%,·
CC(C)NC(=O)CN1CCC(O)(c2ccccc2)CC1,-16.2%,3.6%,-1.1
CCCCn1nnnc1SCC(=O)Nc1ccc2c(c1)OCO2,-1.1%,?,-9.4
Cc1cc(C)c(COc2ccc(/C=N/n3c(C)n[nH]c3=S)cc2)c(C)c1,10µM*,?,·
COc1ccc2[nH]c(=O)c(CN(Cc3ccccc3)Cc3nnnn3CC3CCCO3)cc2c1 (stereo unspecified),?,?,-0.9
O=C(NC1CCS(=O)(=O)C1)c1sc2ccccc2c1Cl (stereo unspecified),·,2.9%,·
COC(=O)CNC(=O)C1(C)C=CC2(CCCCC2)N1C(=O)OC (stereo unspecified),-17.6%,2.7%,·
CCN(CC)S(=O)(=O)c1ccc(N2CCOCC2)c(NS(=O)(=O)c2cc(C(C)(C)C)ccc2C)c1,-15.1%,14.1µM*,·
SMILES,HPGD inh,ALDH1A1 block,IMPase inh
Cc1ccc(C2CC(=O)NC(SCc3ccccc3)=C2C#N)o1 (stereo unspecified),22.4µM*,-103.0%,4.8
COc1cc(/C=C/C(=O)N2CCC=CC2=O)cc(OC)c1OC,-24.3%,10µM*,·
COc1cccc(C2C(C#N)=C(N)Oc3c2oc(CO)cc3=O)c1 (stereo unspecified),-15.6%,8.3%,-3.7
O=c1cc(CN2CCN(S(=O)(=O)c3ccc4ccccc4c3)CC2)nc2sccn12,·,-2.7%,·
Cn1c(=O)c2c(nc(N3CCCCCC3)n2Cc2cccc3ccccc23)n(C)c1=O,-26.3%,0.891µM*,?
FC(F)(F)c1cccc(NC(=S)NNC(=S)NCc2ccccc2)c1,?,0.562µM*,0.2
CCOC(=O)C1(Cc2cccc(OC)c2)CCN(Cc2cccnc2)CC1,·,-10.2%,·
C=CCN1C(=O)C2(C(C(=O)c3ccc(C)o3)=C(O)C(=O)N2CCCN2CCOCC2)c2ccccc21 (stereo unspecified),·,20.6%,-1.9
CCCCC/C=C\C/C=C\C/C=C\CCCCC(N)=O,-7.2%,7.5%,·
NC1=NC(=O)/C(=C\c2ccc(O)c([N+](=O)[O-])c2)S1,·,-16.4%,·
Cc1ccc(S(=O)(=O)N2CCN(CC(=O)N/N=C\c3ccc(Cl)c([N+](=O)[O-])c3)CC2)cc1,-2.3%,8.91µM*,?
CCN1C(=O)c2cccc3c(S(=O)(=O)Nc4ccccc4)ccc1c23,-14.6%,1µM*,-6.1
COC(=O)C(C)N1C(=O)S/C(=C/c2cc(C)n(C(C)C)c2C)C1=O (stereo unspecified),-11.6%,?,0.5
c1cncc(-c2csc(NCc3ccco3)n2)c1,14.1µM*,?,1.8
CCCn1c(N)c(C(c2ccc(OC)cc2)N2CCN(c3ccccc3)CC2)c(=O)[nH]c1=O (stereo unspecified),-19.1%,2.51µM*,8.1
O=c1[nH]c(=S)c2ncn(-c3ccccc3)c2[nH]1,·,25.1µM*,·
CCOC(=O)c1sc(Nc2ccc(OCC)cc2)nc1C,·,5.3%,·
Nc1nc(SCc2ccc([N+](=O)[O-])cc2)c2ncn([C@@H]3O[C@H](CO)[C@H](O)[C@H]3O)c2n1,25.1µM*,-12.6%,·
COc1ccc(S(=O)(=O)N(C(C)=O)c2ccc(OC(C)=O)c3ccccc23)cc1[N+](=O)[O-],·,7.08µM*,3.2
Cc1cccc(N2CCN(CCNC(=O)Nc3ccc(Cl)cc3)CC2)c1C,·,·,6.7
CCCNS(=O)(=O)c1ccc(OCC(=O)NCCC2=CCCCC2)cc1,0.8%,11.2µM*,2.7
CSC(=O)NC(=O)NC(=O)c1ccc([N+](=O)[O-])cc1,·,5.2%,·
Cc1ccc(SCC(=O)NCC(C)C)cc1,15.8µM*,-1.5%,-1.8
FC(F)(F)c1cccc(NC(=S)Nc2cccc(NC(=S)Nc3cccc(C(F)(F)F)c3)n2)c1,·,25.1µM*,·
COc1ccc(OC)c(C2C=C(c3ccc(C)c(C)c3)Nc3nnnn32)c1 (stereo unspecified),-19.0%,20µM*,-4.7
SMILES,HPGD inh,ALDH1A1 block,IMPase inh
Cc1ccc(C2C(C#N)=C(N)SC(N)=C2C#N)c(C)c1,?,?,0.4
COc1ccc(Nc2nc(C)c(-c3ccccc3)s2)cc1,20µM*,25.1µM*,4.5
Cn1c(Cn2nnc3ccccc32)nnc1SCC(=O)N1c2ccccc2Sc2ccccc21,-9.9%,4.7%,-10.2
Cc1ccc(-c2n[nH]c(=S)n2Cc2ccccc2)cc1,?,?,-3.2
O=C(CCCc1nc2ccccc2s1)Nc1ccccc1,·,-8.8%,·
CCCn1c(C)cc(C(=O)COC(=O)c2nccnc2N)c1C,·,-14.8%,·
O=C(Cn1nnc(-c2ccc(CN3CCOCC3)cc2)n1)N(c1ccccc1)c1ccccc1,·,11.2µM*,·
CNC(=O)c1c2c(nc3ccc(Br)cc13)CCCC2,·,-8.7%,·
COc1ncc2nc(-c3cc(F)cc(F)c3)c(=O)n(Cc3cccs3)c2n1,-24.1%,?,·
CCCCN(CCCC)CP(=O)(c1ccccc1)c1ccccc1,-5.7%,14.6%,10.0
CC[C@@H](C)[C@H](NC(=O)OC(C)(C)C)c1nnc(S(=O)(=O)Cc2cc(C)ccc2C)o1,·,3.8%,18.0
CCSc1nnc(NC(=O)Cc2ccc(OC)c(S(=O)(=O)N3CCOCC3)c2)s1,-9.1%,?,-2.7
CCC(C)N1C(=O)S/C(=C/c2ccc(N3CCOCC3)cc2C)C1=O (stereo unspecified),-2.1%,10µM*,·
COc1ccc(Cc2nnc(Nc3ccc4c(c3)OCCO4)[nH]c2=O)cc1,·,-4.3%,·
CCCc1cc(C(=O)Nc2nccs2)cs1,10µM*,?,22.1
